The list is not random: actives were taken first. Their share in the collection is about 9%.
LMNA splice mod: modulators of lamin A splicing | HeLa LMNA splicing GFP/RFP minigene ratio, 48 h | Potency, µM (top dose mostly 46.1 µM), for the others: at the highest dose ratio change, negative = inhibition, usual class: inhibitors | AID 1487 | actives 0.01% (n = 200,000); active = well fitted inhibition curve with a large enough effect in the signal ratio, with a control signal flat, not every such curve was filed as active; inconclusive = small, poorly fitted or top-dose-only effect, or effect the other way, or a change in a side signal; the % refers to the signal ratio; also: % is scaled to controls: 0 for no effect and ±100 for the full control effect
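S3 HeLa cells stably expressing lamin A-EGFP splicing minigene plus DsRed2, 600 cells/well, 48 h compound exposure at 37C. Laser-scanning cytometry; analysed as GFP (500-530 nm)/RFP (575-640 nm) total intensity ratio; 0.5% DMSO vehicle.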
ALDH1A1 inh: blocks purified human ALDH1A1 activity. Purified ALDH1A1, NADH fluorescence, propionaldehyde substrate. actives 7.3% (n = 220,000). Potency, µM (titrated, usually from 75.3 µM), for the others: at the highest dose activity, negative = inhibition, usual class: inhibitors; active = well fitted inhibition curve with a large enough effect, not every such curve was filed as active; inconclusive = small, poorly fitted or top-dose-only effect, or another doubt; inactive = no such curve, though single readings can be large or run the other way;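 also: plate controls were no enzyme wells and a reference inhibitor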
Target sequence (P00352 whole entry, looked up): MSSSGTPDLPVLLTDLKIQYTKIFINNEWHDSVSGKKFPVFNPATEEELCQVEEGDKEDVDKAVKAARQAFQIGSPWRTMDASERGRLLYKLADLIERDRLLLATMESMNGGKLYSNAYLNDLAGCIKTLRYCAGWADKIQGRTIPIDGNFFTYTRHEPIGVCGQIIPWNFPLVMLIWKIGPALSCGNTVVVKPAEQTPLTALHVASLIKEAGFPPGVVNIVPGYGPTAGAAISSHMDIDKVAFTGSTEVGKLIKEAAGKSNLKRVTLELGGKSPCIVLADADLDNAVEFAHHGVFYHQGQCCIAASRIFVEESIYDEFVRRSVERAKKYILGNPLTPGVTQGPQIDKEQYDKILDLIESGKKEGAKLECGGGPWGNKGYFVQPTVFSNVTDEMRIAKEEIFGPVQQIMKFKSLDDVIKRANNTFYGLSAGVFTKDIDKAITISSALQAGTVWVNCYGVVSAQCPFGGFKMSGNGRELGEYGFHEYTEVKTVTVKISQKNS
HTT ATP protect: Huntington cell model cytoprotection by ATP luminescence. PC12 HTT-Q103 induced, cytoprotection, ATP luminescence, 40 h. Potency, µM (doses to about 56.4 µM), without a hit: cytoprotection (ATP increase), most hits filed as activators. actives 0.14% (n = 230,000). AID 1471; also: % of control where 0% means no effect; nearly all actives have a fitted effect of over 45% in size
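PC12 cells with ecdysone-inducible HTT exon 1 Q103-GFP, induced with 100 nM tebufenozide and co-treated with library compounds in a dose series (1536-well, 1500 cells/well). Cytoprotection read as ATP content by ATPlite luminescence.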
HPGD inh: inhibitors of human 15-hydroxyprostaglandin dehydrogenase (HPGD). P15428. purified HPGD, NADH fluorescence kinetic, PGE2 substrate. Potency, µM, without a hit: at the highest dose activity change, negative = inhibition, actives largely listed as inhibitors. actives 4.3% (n = 150,000); active = well fitted inhibition curve with a large enough effect, not every such curve was filed as active; inconclusive = small, poorly fitted or top-dose-only effect, or another doubt; inactive = no such curve, though single readings can be large or run the other way; also: % is scaled to controls: 0 for no effect and ±100 for the full control effect
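20 nM HPGD preincubated 15 min at room temperature with compound in 50 mM Tris-HCl pH 8, 0.01% Tween 20. Started with 1 mM NAD+ and 30 uM prostaglandin E2; NADH fluorescence (360/450 nm) read 5 times over 30-s intervals, last minus first.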
HttQ103 aggreg: reduces HttQ103-GFP aggregates in PC12 cells; PC12 HttQ103-GFP aggregates, Acumen cytometry, 40 h; Potency, µM (highest dose often 46.1 µM), inactives show top-dose activity change, negative = inhibition, hits mostly inhibitors; actives 1.1% (n = 220,000); AID 1688; also: % is scaled to controls: 0 for no effect and ±100 for the full control effect; nearly all actives have a fitted effect of over 60% in size
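Ecdysone-promoter PC12 model expressing HTT exon 1 Q103 fused to GFP, induced by tebufenozide at 100 nM final. Compounds titrated; aggregates sized 1–25 µm scored on a 488 nm laser cytometer.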
KinaseGlo FLuc: blocks Kinase-Glo luciferase, a counter-screen artifact; Q27757; Kinase-Glo luciferase, ATP luminescence, 8 min; Potency, µM (series often up to 38.3 µM), inactives show top-dose activity change, negative = inhibition, actives largely listed as inhibitors; actives 0.28% (n = 200,000); AID 1379; also: % is scaled to controls: 0 for no effect and ±100 for the full control effect; nearly all actives have a fitted effect of over 60% in size
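Light output from Kinase-Glo luciferase with luciferin and 10 uM ATP in 50 mM imidazole pH 7.2, KCl, MgCl2, Tween 20, BSA; compound pin-delivered, 8-min ambient incubation, then luminescence read.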
* marks the source's active call; other numbers are inactive results; ? = inconclusive; · = no result given; [ ] = remark or other dose. Unless noted, calls follow the shape of the dose curve; as a rule, active = well fitted curve in the direction sought with a large enough effect; inconclusive = small, poorly fitted or top-dose-only effect, or another doubt; inactive = no such curve, though single readings can be large; an effect the other way counts as inactive or inconclusive. Potency is read from the fitted curve at half-maximal effect.

SMILES | LMNA splice mod | ALDH1A1 inh | HTT ATP protect | HPGD inh | HttQ103 aggreg | KinaseGlo FLuc
Cc1ccc(CC(=O)OCCNC(=O)c2cccnc2)cc1 | 1.0% | -4.1% | -2.1% | -8.5% | 2.4% | 0.2%
Cc1cccc(Nc2ncnc3nc[nH]c23)c1 | -6.4% | 7.6% | -17.7%[10 µM] | -13.4% | 12.6µM* | -4.0%
O=C(CSc1nnnn1C1CCCCC1)NCCc1ccccc1 | ? | 10µM* | 4.6% | -13.0% | 10.8% | -0.4%
Clc1cccc(Cl)c1CNC1CCCC1 | 8.9% | -6.7% | -7.6% | -11.6% | 0.112µM* | -2.7%
CCCCCCCCCCCCOC(=O)C[N+](C)(C)C | · | · | -0.7%[10 µM] | · | 10.0%[9.22 µM] | ·
CSc1ccc(Cl)c(C(=O)OCC(=O)NCc2ccco2)c1 | 20.4% | ? | -7.3% | ? | 6.3% | -6.7%
Cn1c(SCC(=O)c2ccccc2)nnc1-c1cnccn1 | -7.9% | 20µM* | -11.4% | -20.9% | 16.1% | 7.5%
O=C(Nc1cccc2ncccc12)c1ccc(F)cc1 | -11.6% | 2.2% | 23.2%[10 µM] | -4.4% | -12.0% | -1.6%
CS(=O)(=O)Nc1ccc(S(=O)(=O)Nc2nccs2)cc1 | 13.3% | -5.2% | -17.9%[10 µM] | 4.0% | 1.0% | -1.4%
CCOCCCn1cc(C(=O)c2cc(Br)ccc2O)cc(C#N)c1=O | ? | ? | -119.6% | · | ? | -0.6%
CC(=O)Oc1c(C)cc(O)c2ccccc12 | -19.1% | -0.6% | -106.5% | -8.1% | 14.1µM* | 0.1%
COc1ccc(S(=O)(=O)NCCOc2cccc3cccnc23)cc1OC | 3.7%[46 µM] | 26.6% | -9.2%[10 µM] | · | 12.8%[9.22 µM] | 3.9%
Cc1ccc(Sc2ccc(C(=O)N(C)C)cc2[N+](=O)[O-])cc1 | ? | ? | -30.1% | · | -9.2%[9.22 µM] | 3.5%
Cc1ccc(CN2C(=O)N/C(=C/c3ccc(-c4ccc(C(=O)O)cc4)o3)C2=O)cc1 | · | · | -2.1%[10 µM] | · | -12.7%[9.22 µM] | ·
CCn1c(C(=O)NCCCN2CCc3ccccc3C2)cc2sccc21 | -4.9% | -2.8% | 5.2%[10 µM] | -10.6% | 19.7% | 3.4%
Cc1nc2ccc(NC(=S)NC3CCCCC3)cc2nc1C | ? | -10.5% | -79.1% | · | -12.6% | -2.4%
CCOC(=O)c1ccc2c(c1)C1C=CCC1C(C(=O)O)N2 (centres undefined) | 1.1% | 17.8µM* | -8.1% | 15.8µM* | 10.3% | -15.1%
Cc1ccc(S(=O)(=O)NC(=O)Nc2ccc(F)cc2)cc1 | 2.9% | -1.0% | 10.8%[10 µM] | -8.7% | -17.6% | 1.9%
CC(=O)Nc1ccc(NC(=S)Nc2ccc(F)cc2)cc1 | -3.8%[46 µM] | 1.4% | -18.2% | · | 16.5% | -1.9%
O=C(C[n+]1cn(C(F)F)c2ccccc21)c1ccc(OC(F)F)cc1 | ? | 9.46µM* | 4.2%[10 µM] | · | ? | -1.7%
O=C(OCc1nnc(-c2ccccc2)o1)c1cc(S(=O)(=O)N2CCOCC2)c(Cl)cc1Cl | 3.8% | 3.7% | -6.0%[10 µM] | 7.94µM* | -17.0% | -3.4%
COCC(C)NC(=O)NC1(C(F)(F)F)Oc2ccc(Cl)cc2O1 (centres undefined) | ? | 22.4µM* | -2.3% | · | 3.6% | ·
O=C(NCc1ccc2c(c1)OCO2)C1CC(c2cccc(Br)c2)=NO1 (centres undefined) | 10.2% | -3.0% | ? | -15.0% | -9.4% | 0.1%
COc1ccc(CN2CCN(C(=O)C3CCC(CNS(=O)(=O)c4ccccc4)CC3)CC2)c(OC)c1OC (centres undefined) | · | 14.1µM* | · | · | -27.3% | -3.5%
CCCCOC(=O)c1ccc(NC(=O)C2CCCO2)cc1 (centres undefined) | 2.3% | -14.8% | -11.6% | -29.6% | -10.9% | -0.2%
O=C(NC(=S)NCCO)c1cn(-c2ccccc2)nc1-c1ccccc1 | · | -0.8% | -46.8% | · | -7.7% | ·
CSc1nc2nccc(-c3ccc4c(c3)OCO4)n2n1 | 16.4%[46 µM] | ? | -29.4%[10 µM] | · | 3.5% | 0.0%

Compound activity from PubChem.
